Sampled rows, rich in hits. Any-hit rate of the full collection: about 18%.
DT40 TDP1 CPT = growth inhibition of DT40 Tdp1-/-;hTDP1 cells with camptothecin (screen for TDP1 inhibitors); chicken DT40 Tdp1-/-;hTDP1 cells + 20 nM CPT, ATP luminescence, 48 h; Potency, µM (titrated, usually from 46.2 µM), actives largely listed as inhibitors; actives 12% (n = 420,000); note: nearly all actives have a fitted effect of over 55% in size
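Cell growth measured by CellTiter-Glo luminescence after a minimum 48 h, 37 C compound exposure with 20 nM CPT in Tdp1-knockout DT40 cells stably expressing hTDP1, seeded 400/well; qHTS titration format.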
TGFb inhibitor = blocks TGF-b signaling. actives 1.2% (n = 410,000). Potency, µM (doses to about 46.1 µM), most hits filed as inhibitors. HepG2 CAGA-GFP TGF-b/SMAD3 reporter, GFP fluorescence, 18 h; TGF-beta stimulated, 500 pg/mL final; note: nearly all actives have a fitted effect of over 65% in size
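Using HEPG2 CAGA-GFP reporter cells at 1000 cells/well, we pinned test compounds, stimulated with recombinant TGF-beta (500 pg/mL final) and measured total well GFP after 18 h.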
IL-1B inflam inh = inflammasome signaling inhibition, IL-1 beta readout; THP-1 LPS/ATP IL-1B secretion, AlphaLISA, 16 h; active compounds read low; activity change, % at 57.5 µM; actives 4.7% (n = 360,000); in the data active = activity change below about -50%; inconclusive = mostly about -30% to -49%
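Secreted IL-1B measured by AlphaLISA bead assay after 16 h compound exposure of THP-1 cells; compounds (final up to 57.5 uM) added 1 h before LPS (250 ng/mL) and ATP (1.25 mM) stimulation; lower signal means less secretion.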
TDP1 cell noCPT = qHTS for Inhibitors of human tyrosyl-DNA phosphodiesterase 1 (TDP1): qHTS in cells in absence of CPT; DT40 Tdp1-/- hTDP1 cells, no CPT, ATP luminescence, 48 h; Potency, µM (highest dose often 46.2 µM), usual class: inhibitors; actives 15% (n = 420,000); AID 686978, 2013; note: nearly all actives have a fitted effect of over 55% in size
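Compound effects on proliferation are scored in DT40 Tdp1-/-;hTDP1 cells in the absence of CPT. ATP levels (CellTiter-Glo luminescence) are recorded after a ≥48 hr, 37 °C incubation.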
HepG2 viability = kills HepG2 cells in TGF-b inhibitor counter-screen | actives 0.76% (n = 410,000) | HepG2 CAGA-GFP viability, ATP luminescence, 18 h | Potency, µM (titrated, usually from 46.1 µM), most hits filed as cytotoxic
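HepG2 CAGA-GFP cells (1000/well, DMEM with 1% FBS) received compound, then TGF-beta at 500 pg/mL final, and were incubated 18 hours at 37 degrees C. Viability was read by CellTiter-Glo luminescence. Media-only wells were set as complete cell-killing and DMSO as no toxicity.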
TDP1 inh = TDP1 (human) enzyme inhibition; Q9NUW8; recombinant TDP1, AlphaScreen DNA substrate cleavage; Potency, µM (series often up to 130 µM), most hits filed as inhibitors; actives 0.28% (n = 350,000); note: nearly all actives have a fitted effect of over 40% in size
Target sequence (Q9NUW8 whole entry, looked up): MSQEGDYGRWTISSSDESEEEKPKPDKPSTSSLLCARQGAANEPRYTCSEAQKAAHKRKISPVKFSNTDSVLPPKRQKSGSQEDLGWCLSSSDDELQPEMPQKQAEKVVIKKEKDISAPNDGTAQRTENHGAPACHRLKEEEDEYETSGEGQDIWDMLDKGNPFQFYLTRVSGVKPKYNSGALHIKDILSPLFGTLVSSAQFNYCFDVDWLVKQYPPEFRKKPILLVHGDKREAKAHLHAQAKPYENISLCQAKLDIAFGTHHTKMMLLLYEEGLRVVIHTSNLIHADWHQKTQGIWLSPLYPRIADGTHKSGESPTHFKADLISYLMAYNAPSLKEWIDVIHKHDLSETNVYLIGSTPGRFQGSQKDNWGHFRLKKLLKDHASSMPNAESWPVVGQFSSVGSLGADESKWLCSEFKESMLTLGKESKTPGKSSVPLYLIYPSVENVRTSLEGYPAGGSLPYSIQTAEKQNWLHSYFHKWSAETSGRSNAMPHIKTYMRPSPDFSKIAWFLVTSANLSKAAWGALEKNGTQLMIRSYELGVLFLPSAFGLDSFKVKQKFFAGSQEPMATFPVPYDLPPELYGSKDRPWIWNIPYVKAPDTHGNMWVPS
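Signal: AlphaScreen proximity between streptavidin donor and anti-FITC acceptor beads on intact substrate. Reaction: Tdp1 1 nM, substrate 15 nM final, 5 min RT after 15 min compound preincubation.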
Hits are given with their value; [ ] = dose if it differs, or a comment. Unless noted, calls come from the whole dose curve; as a rule, active = well fitted curve in the direction sought with a large enough effect; inconclusive = small, poorly fitted or top-dose-only effect, or another doubt; inactive = no such curve, though single readings can be large; an effect the other way counts as inactive or inconclusive.

Results for CN1C(=O)c2ccccc2C1=O ?
DT40 TDP1 CPT: inconclusive; TDP1 cell noCPT: inactive

What do the screens show for `CCN(CC)C(=O)c1sc2c(c1C)c(=O)n(-c1ccccc1)c(=O)n2Cc1c(C)cc(C)cc1C`?
DT40 TDP1 CPT: inconclusive; TGFb inhibitor: inactive; TDP1 cell noCPT: inconclusive; HepG2 viability: inactive; TDP1 inh: inactive

How did CCCNC(=O)C1(C)CCCN(Cc2ccc3ccccc3c2)C1 (configuration not stated) do in these assays?
DT40 TDP1 CPT: inconclusive; TGFb inhibitor: inactive; IL-1B inflam inh: inactive; TDP1 cell noCPT: 23µM; HepG2 viability: inactive

Results for CCOC(=O)c1sc(Nc2ccc(C)cc2C)nc1C ?
DT40 TDP1 CPT: inconclusive; TGFb inhibitor: inactive; IL-1B inflam inh: inactive; TDP1 cell noCPT: 16µM; HepG2 viability: inactive; TDP1 inh: inactive

What do the screens show for `N#Cc1c(C#N)c(SSc2c(C#N)c(C#N)c(N)n2-c2ccccc2)n(-c2ccccc2)c1N`?
DT40 TDP1 CPT: 4.61µM; TGFb inhibitor: inactive; IL-1B inflam inh: inactive; TDP1 cell noCPT: 4.61µM; HepG2 viability: inactive

How did Cc1cc(C)c(OCC(=O)Nc2ccccc2N2CCOCC2)c(C)c1 do in these assays?
DT40 TDP1 CPT: 14µM; TGFb inhibitor: inconclusive; IL-1B inflam inh: inactive; TDP1 cell noCPT: 22µM; HepG2 viability: inactive; TDP1 inh: inactive

Results for CCCN1CCN(c2ncnc3c2nnn3Cc2ccccc2)CC1 ?
DT40 TDP1 CPT: 16µM; TGFb inhibitor: inactive; IL-1B inflam inh: inactive; TDP1 cell noCPT: 21µM; HepG2 viability: inactive; TDP1 inh: inactive

How did CC(C)(C)OC(=O)N1CCC[C@H]1C(O)(c1ccccc1)c1ccccc1 do in these assays?
TDP1 inh: inactive

What do the screens show for `Cc1nc(CN(C)c2ncnc3cc(-c4ccc5c(c4)OCO5)ccc23)cs1`?
TDP1 inh: inactive

How did CCCc1c(-c2ccc(Cl)cc2)ncn1Cc1cccc(-c2ccccc2)c1 do in these assays?
DT40 TDP1 CPT: 5.2µM; IL-1B inflam inh: inactive; TDP1 cell noCPT: 3.3µM

Results for COCCN(C(=S)Nc1c(C)cccc1C)C(C)c1ccco1 (configuration not stated) ?
DT40 TDP1 CPT: inconclusive; TGFb inhibitor: inactive; IL-1B inflam inh: inactive; TDP1 cell noCPT: inactive; HepG2 viability: inactive; TDP1 inh: inactive

Results for CCN(C(=O)CSc1n[nH]c(N)n1)c1cccc2ccccc12 ?
DT40 TDP1 CPT: inactive; TGFb inhibitor: inactive; IL-1B inflam inh: inactive; TDP1 cell noCPT: inactive; HepG2 viability: inactive; TDP1 inh: inactive

How did Cc1ccc(C)c(N2CC(C(=O)Nc3nccs3)CC2=O)c1 (configuration not stated) do in these assays?
DT40 TDP1 CPT: inactive; TGFb inhibitor: inactive; IL-1B inflam inh: inactive; TDP1 cell noCPT: inactive; HepG2 viability: inactive; TDP1 inh: inactive

How did COc1ccc(C(=O)Nc2ccc(-c3cc4ccccc4oc3=O)c(C)c2)cc1OC do in these assays?
DT40 TDP1 CPT: 18.4µM; TGFb inhibitor: inactive; TDP1 cell noCPT: 16.4µM; HepG2 viability: inactive; TDP1 inh: inactive[12.3 µM]

Results for COC(=O)/C(C#N)=C\c1c(OC)[nH]c2ccccc12 ?
DT40 TDP1 CPT: inconclusive; TGFb inhibitor: inconclusive; IL-1B inflam inh: inactive; TDP1 cell noCPT: 9.2µM; HepG2 viability: inactive; TDP1 inh: inactive

What do the screens show for `Cn1nccc1C(=O)OCC(=O)Nc1ccccc1Cl`?
DT40 TDP1 CPT: inactive; TGFb inhibitor: inactive; IL-1B inflam inh: inactive; TDP1 cell noCPT: inactive; HepG2 viability: inactive; TDP1 inh: inactive

Results for Cc1c(CCO)c(=O)oc2n[nH]c(-c3ccccc3)c12 ?
DT40 TDP1 CPT: inactive; TGFb inhibitor: inactive; IL-1B inflam inh: -61; TDP1 cell noCPT: inactive; HepG2 viability: inactive; TDP1 inh: inactive

Results for CC(C)C1CCN(C(=O)C2CCC(=O)N(CCc3ccc(Cl)cc3)C2)CC1 (configuration not stated) ?
DT40 TDP1 CPT: inconclusive; TGFb inhibitor: inconclusive; IL-1B inflam inh: inactive; TDP1 cell noCPT: inconclusive; HepG2 viability: inactive; TDP1 inh: inactive

What do the screens show for `COc1cc(C(C#N)N2CCC(c3ccccc3)=N2)ccc1O` (configuration not stated)?
DT40 TDP1 CPT: inconclusive; TGFb inhibitor: inactive; IL-1B inflam inh: inactive; TDP1 cell noCPT: inactive; HepG2 viability: inactive

Results for Cc1cc(=O)[nH]c(SCC(=O)Nc2nc(-c3ccccc3)c(-c3ccccc3)o2)n1 ?
DT40 TDP1 CPT: inactive; TGFb inhibitor: inactive; IL-1B inflam inh: inactive; TDP1 cell noCPT: inactive; HepG2 viability: inactive; TDP1 inh: inactive

Results for Cc1c(C(=O)N2CCC3(CC2)CC(=O)c2ccccc2O3)cccc1[N+](=O)[O-] ?
DT40 TDP1 CPT: 18µM; TGFb inhibitor: inactive; IL-1B inflam inh: inactive; TDP1 cell noCPT: 23µM; HepG2 viability: inactive; TDP1 inh: inactive

How did CCCCCn1cnc2sc(-c3ccccc3)cc2c1=O do in these assays?
DT40 TDP1 CPT: inactive; TGFb inhibitor: inactive; IL-1B inflam inh: inactive; TDP1 cell noCPT: inactive; HepG2 viability: inactive; TDP1 inh: inactive

How did COc1ccc2cc3c(N)nn(C(=O)C4CCC(C(C)(C)C)CC4)c3nc2c1 (configuration not stated) do in these assays?
DT40 TDP1 CPT: 9.2µM; TGFb inhibitor: inconclusive; IL-1B inflam inh: -86.0; TDP1 cell noCPT: 18.4µM; HepG2 viability: inactive; TDP1 inh: inactive

Results for CC(C)Cn1c(N)c(C(=O)COC(=O)c2cccnc2Cl)c(=O)n(C)c1=O ?
DT40 TDP1 CPT: inconclusive; TGFb inhibitor: inconclusive; IL-1B inflam inh: inactive; TDP1 cell noCPT: 10µM; HepG2 viability: inactive; TDP1 inh: inactive

How did NC(=O)c1ccccc1C[C@H](C(=O)O)N1C(=O)c2ccc(C(=O)O)cc2C1=O do in these assays?
TDP1 inh: inactive

What do the screens show for `C/C(=N\Nc1cc(N2CCOCC2)ncn1)c1ccccc1`?
DT40 TDP1 CPT: 23µM; TGFb inhibitor: inactive; IL-1B inflam inh: -79; TDP1 cell noCPT: inconclusive; HepG2 viability: inactive

Results for Cc1ccc(-n2c(SCC(=O)NC3CCS(=O)(=O)C3)nc3ccccc3c2=O)c(C)c1 (configuration not stated) ?
DT40 TDP1 CPT: inconclusive; TGFb inhibitor: inactive; IL-1B inflam inh: inactive; TDP1 cell noCPT: 16µM; HepG2 viability: inactive

Results for Cc1ccc2nc(-c3ccncc3)c(NC3CCCCC3)n2c1 ?
DT40 TDP1 CPT: 23µM; TGFb inhibitor: inactive; IL-1B inflam inh: inactive; TDP1 cell noCPT: inconclusive; HepG2 viability: inactive; TDP1 inh: inactive
